Screening results deposited in PubChem BioAssay by several laboratories.
SENP6 block: inhibitors of human SENP6 protease; Recombinant SENP6 catalytic domain, aminoluciferin luminescence; hit rate 1.8% among 330,000; inhibition, % at 10 µM; Q9GZR1;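 active = inhibition above about 50% at the single tested dose, limit read from the data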;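 also: plate controls were DMSO wells with enzyme for no effect and DMSO wells lacking enzyme for full effect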
Platelet DG rel: modulates dense granule release in human platelets. human platelet-rich plasma, SFLLRN dense granule ATP release, luminescence. inhibition, %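 (compounds screened at 7.5 µM in platelet-rich plasma)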. hit rate 0.22% among 300,000;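 active = mean replicate score, as percent of positive control, at or above 50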
SENP7 inh: inhibitors of human SENP7 protease; inhibition, % at 5 µM; recombinant SENP7, Z-RLRGG-aminoluciferin luminescence, 40 min; AID 434973; Q9BQF6; hit rate 1.5% among 330,000;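 active = inhibition above about 50% at the single test dose, limit read from the data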;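 also: plate controls were DMSO with enzyme for no effect and no enzyme buffer wells for full effect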
SENP8 block-1: blocks human SENP8 cleavage of Nedd8 substrate. Q96LD8. recombinant SENP8, Nedd8 substrate fluorescence. inhibition, % at 20 µM. AID 602440. hit rate 0.64% among 360,000; in the data active = inhibition mostly above about 40%, no sharp cut-off; inactive = mostly below about 27%
Target sequence (Q96LD8 whole entry, looked up): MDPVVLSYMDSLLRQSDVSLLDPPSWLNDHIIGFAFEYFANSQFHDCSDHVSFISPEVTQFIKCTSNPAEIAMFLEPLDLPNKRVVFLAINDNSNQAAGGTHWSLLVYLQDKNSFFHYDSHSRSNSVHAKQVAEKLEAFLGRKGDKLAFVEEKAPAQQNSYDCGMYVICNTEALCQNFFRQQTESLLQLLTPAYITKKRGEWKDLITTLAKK
SENP8 block-2: blocks the human protease SENP8; inhibition, % at 10 µM; purified SENP8, Z-RLRGG-aminoluciferin cleavage, luminescence; Q96LD8; hit rate 1.2% among 330,000; AID 2540; in the data active = inhibition above about 50%
SENP8 confirm: confirmation of human SENP8 protease inhibitors | shares compounds with SENP7 inh | Recombinant SENP8, Z-RLRGG-aminoluciferin luminescence, 60 min | inhibition, % at 12.5 µM | hit rate 40% among 6,200 | AID 488912;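 active = mean inhibition across replicates above about 50%, limit read from the data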
SENP6 confirm: confirmation of human SENP6 protease inhibitors; shares compounds with SENP7 inh; recombinant SENP6, Z-RLRGG-aminoluciferin luminescence; inhibition, % at 12.5 µM; hit rate 58% among 6,200
SENP7 conf: human SENP7 inhibition, confirmed | shares compounds with SENP7 inh | recombinant SENP7, Z-RLRGG-aminoluciferin luminescence, 40 min | inhibition, % at 12.5 µM | hit rate 69% among 6,200
Casp3 SENP sel: inhibits human caspase-3 in SENP selectivity test | shares compounds with SENP7 inh | purified caspase-3, Z-DEVD-aminoluciferin luminescence, 60 min | inhibition, % at 12.5 µM | hit rate 60% among 6,200 | AID 488918;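 active = mean inhibition above about 50%, limit read from the data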;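 also: plate controls were enzyme with DMSO for no effect and wells without caspase-3 for full effect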
Target sequence (P42574 28-227 limits assumed): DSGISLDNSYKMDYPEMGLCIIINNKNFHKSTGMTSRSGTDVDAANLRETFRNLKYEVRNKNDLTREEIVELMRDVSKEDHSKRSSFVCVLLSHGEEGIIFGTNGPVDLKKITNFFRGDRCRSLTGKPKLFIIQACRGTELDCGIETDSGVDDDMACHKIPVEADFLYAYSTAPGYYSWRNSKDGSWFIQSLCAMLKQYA
SENP luc ctr: counter-screen for SENP inhibitors: luminescence interference; AID 488919; shares compounds with SENP7 inh; Pre-incubated SENP8/Z-RLRGG-aminoluciferin, luciferase luminescence interference; hit rate 39% among 6,200; inhibition, % at 12.5 µM;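 active = mean inhibition above about 50% when retested at one dose, limit read from the data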;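 also: plate controls were DMSO wells with completed reaction for no effect and substrate without enzyme for full effect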
Numbers without * were called inactive; nt = not tested or not shown. Rows were chosen to be rich in hits. Some 2.4% of all compounds tested hit in one or more screens of this group.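 The calls were made as follows, unless noted: active = mean inhibition above about 50% in the one-dose retest (limit read from the data); inactive = the rest.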

SMILES	SENP6 block	Platelet DG rel	SENP7 inh	SENP8 block-1	SENP8 block-2	SENP8 confirm	SENP6 confirm	SENP7 conf	Casp3 SENP sel	SENP luc ctr
CCOc1ccc(OCc2cccc(C(=O)O)c2)cc1	99*	6	100*	16	96*	10	100*	103*	99*	98*
O=C(Oc1ccccc1)N1CCOCC1	13	12	-2	3	-4	nt	nt	nt	nt	nt
O=C(/C=C/Nc1ccc(Br)cc1F)c1ccco1	95*	65*	98*	-410	96*	-2	93*	100*	86*	28
CCC(=O)Nc1nc2ccc([N+](=O)[O-])cc2s1	7	6	2	21	-11	nt	nt	nt	nt	nt
CCN1C(=O)N[C@@H](c2ccco2)C(C(C)=O)=C1C	-11	4	-15	5	-7	nt	nt	nt	nt	nt
O=C(NCc1ccccc1)C(=O)NCC(c1ccco1)N1CCOCC1 (configuration not stated)	15	-12	1	16	7	nt	nt	nt	nt	nt
Cc1ccc2nc(-c3ccc(O)c(O)c3)cn2c1	72*	10	57*	-444	42	69*	67*	90*	84*	72*
COc1cc([N+](=O)[O-])cc(/C=N/NC(=O)c2cncc(Br)c2)c1O	89*	-2	67*	19	64*	81*	76*	96*	84*	52*
COC(=O)c1nn(-c2ccc3c(c2)CCN3C(C)=O)cc1O	91*	52*	85*	-293	75*	-5	82*	97*	96*	84*
Cn1nccc1C(=O)N1CCCC(N2CCN(c3cccc(C(F)(F)F)c3)CC2)C1 (configuration not stated)	-12	-13	-4	-1	-4	nt	nt	nt	nt	nt
Nc1cccc(-c2nc3ccc(N)cc3s2)c1	97*	76*	98*	-403	94*	98*	98*	102*	97*	96*
Cc1cccn2c(=O)c(C=O)c(Nc3ccccc3)nc12	-19	-1	-6	14	-13	nt	nt	nt	nt	nt
O=C1CC(c2ccc3c(c2)OCCO3)Oc2ccc([N+](=O)[O-])cc21 (configuration not stated)	99*	13	98*	20	96*	44	98*	101*	51*	20
N/C(=N\OC(=O)c1ccccc1)c1ccccn1	96*	15	98*	4	92*	97*	98*	102*	98*	95*
CCCCC(=O)Nc1nnc(CCOC)s1	-12	2	-8	-3	-15	nt	nt	nt	nt	nt
COc1ccc(-c2csc(NC(=O)c3ccccc3F)c2C(=O)O)cc1	68*	3	18	-43	60*	14	73*	90*	75*	76*
O=C(c1ccc(-n2cncn2)c([N+](=O)[O-])c1)N1CCN(S(=O)(=O)c2ccc(F)c(F)c2)CC1	-7	17	7	14	1	nt	nt	nt	nt	nt
CC(C)(C)C(=O)OCc1nc(-c2ccc(F)cc2)cs1	52*	-5	45	16	24	-4	27	71*	25	6
N#C/C(=C\c1c(Cl)cccc1Cl)c1nc2ccccc2[nH]1	-15	7	1	-300	2	nt	nt	nt	nt	nt
Cc1cc(C(=O)COc2cccc([N+](=O)[O-])c2)c(C)n1C1CC1	58*	nt	21	17	34	67*	63*	89*	66*	36
O=C(Nc1nc2c(s1)C(=O)CCC2)c1ccccc1	97*	-10	97*	-29	95*	97*	98*	101*	97*	96*
CN(C)C(=O)c1c(NC(=O)c2ccco2)sc2c1CCCCC2	4	9	7	-26	7	nt	nt	nt	nt	nt
CCOC(=O)c1sc(NC(=O)c2ccc3ncsc3c2)nc1C	2	-5	59*	-126	11	-9	-8	-3	12	2
COc1ccccc1C(=O)COC(=O)c1cccs1	10	nt	3	4	-4	nt	nt	nt	nt	nt
